NOMO-1 viab – STK33 inhibitor candidate reducing NOMO-1 cell viability; NOMO-1 AML viability, CellTiter-Glo luminescence, 72 h; inhibition, % (no concentration beside the values); actives 7.5% (n = 37,000); AID 2330; in the data active means inhibition above about 80%
Shh pathway inh – Sonic Hedgehog pathway inhibition; Shh-LIGHT2 Gli-luciferase reporter, 30 h; inhibition, % (test concentration not listed); actives 2.1% (n = 22,000); AID 2313;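 active means mean inhibition across valid replicates above about 65%, limit read from the data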;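 further: pathway switched on by Shh-conditioned medium diluted 1 in 25 in low serum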
MITF inhib – blocks MITF activity | TRPM1 promoter luciferase, luminescence, 24 h | inhibition, % (concentration not given with the values) | actives 0.28% (n = 37,000) | AID 2240; in the data active means inhibition above about 85%;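 further: human melanocyte line stably carrying TRPM1 promoter luciferase reporter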
Starred values were filed as active, the others as inactive; · = no result shown; ! = repeats disagree. Rows were chosen to be rich in hits. Some 8.1% of all compounds tested hit in one or more screens of this group.

SMILES	NOMO-1 viab	Shh pathway inh	MITF inhib
COc1ccc(OC)c(NC(=O)c2ccc(Cl)c(S(=O)(=O)Nc3ccc(C)cc3)c2)c1	93*	·	16
NC(=O)C1(N2CCCCC2)CCN(CC(=O)Nc2ccc(Br)cc2)CC1	-14	·	10
Cc1cc(OCc2nc3ccccc3s2)ccc1NC(=O)Nc1cccc(Cl)c1	107*	·	-13
C[C@@H]1CN([C@@H](C)CO)C(=O)Cc2cc(NC(=O)Nc3ccc(C(F)(F)F)cc3)ccc2O[C@@H]1CN(C)C(=O)NC1CCCCC1	113*	24	19
C[C@@H]1CN([C@H](C)CO)C(=O)Cc2cc(N(C)C)ccc2O[C@H]1CN(C)S(=O)(=O)c1ccccc1	-7	-6	-3
C[C@@H]1CN([C@@H](C)CO)C(=O)c2cc(NS(=O)(=O)c3cn(C)cn3)ccc2O[C@@H]1CN(C)C(=O)Nc1ccc(F)cc1	-3	-20	-5
COC(=O)c1ccc(NC(=O)CSc2nnc(C)s2)cc1	19	·	-11
Cc1ccc(NC(=O)CSC2CC(=O)N(c3ccc(Cl)cc3)C2=O)cc1 (centres undefined)	-36	·	-14
Cc1noc(C)c1NC(=O)Nc1ccc2c(c1)C(=O)N([C@@H](C)CO)C[C@H](C)[C@@H](CN(C)C(=O)NC(C)C)O2	21	-18	-11
C[C@@H]1CCCCO[C@@H](CN(C)Cc2ccncc2)[C@@H](C)CN([C@H](C)CO)C(=O)c2cc(NC(=O)C3CCCCC3)ccc2O1	8	-18	-3
C[C@H](CO)N1C[C@H](C)[C@H](CN(C)Cc2ccc(-c3ccccc3)cc2)Oc2ccc(NS(=O)(=O)c3ccc(Cl)cc3)cc2C1=O	114*	29	14
C[C@H]1CN([C@@H](C)CO)C(=O)Cc2cc(NC(=O)Nc3ccc(C(F)(F)F)cc3)ccc2O[C@@H]1CN(C)S(=O)(=O)c1ccccc1	5	·	26
C[C@H](CO)N1C[C@H](C)[C@@H](CN(C)Cc2ccc(C(=O)Nc3ccccc3N)cc2)Oc2c(NC(=O)c3nc4ccccc4s3)cccc2C1=O	110*	·	22
COc1ccc(NC(=O)CSc2nc(-c3ccccc3)cc(C(F)(F)F)n2)c([N+](=O)[O-])c1	13	·	4
C[C@@H]1CN([C@H](C)CO)C(=O)Cc2cc(NC(=O)Nc3cccc4ccccc34)ccc2O[C@H]1CN(C)Cc1ccc(Cl)c(Cl)c1	21	8	1
CC1=CC2OC3[C@H](O)C[C@](C)([C@@]2(CO)CC1=O)[C@]31CO1 (some centres undefined)	119*	95*	47
COc1cc(CO)c(CC(=O)NN)cc1OC	-3	8	16
COc1ccc(OC)c(S(=O)(=O)Nc2ccc(NC(C)=O)cc2)c1	9	·	-27
CCCCCCC[C@@H](O)CC(=O)CCc1ccc(O)c(OC)c1	41	14	2
C[C@H]1CN([C@@H](C)CO)C(=O)Cc2cc(NC(=O)Nc3ccc(C(F)(F)F)cc3)ccc2O[C@@H]1CN(C)C	18	17	-4
O=C(CN1CCN(S(=O)(=O)c2ccc3ccccc3c2)CC1)Nc1ccc(Br)cc1	20	·	27
COC(=O)c1ccc(C)c(NC(=O)CN(c2cc(Cl)c(Cl)cc2Cl)S(C)(=O)=O)c1	96*	·	0
N#Cc1ccc(-c2ccc(OC(=O)CS(=O)c3ccc(C(F)(F)F)cc3[N+](=O)[O-])cc2)cc1 (centres undefined)	129*	·	-8
Cc1ccc(NC(=O)c2c(NC(=O)CN3CCOCC3)sc3c2CCC3)c(C)c1	53	·	-13
COc1ccc(-c2cc(C(F)(F)F)nc(SCC(=O)Nc3cc(F)ccc3C)n2)cc1OC	40	·	-14
SMILES	NOMO-1 viab	Shh pathway inh	MITF inhib
Cc1ccc(S(=O)(=O)c2c(C)nn(C(C)(C)C)c2OC(=O)c2ccccc2Br)cc1	105*	·	11
C[C@@H]1CN([C@@H](C)CO)C(=O)c2cccc(NC(=O)Nc3ccc(F)cc3)c2O[C@@H]1CN(C)S(=O)(=O)c1ccc(F)cc1	85*	-7	49
CC(=O)Nc1c(O)nc(SCC(=O)N(c2ccccc2)c2ccccc2)[nH]c1=O	1	·	-22
Cc1ccc(S(=O)(=O)c2c(C)nn(C(C)(C)C)c2OC(=O)c2ccccc2C(F)(F)F)cc1	61	·	7
Cc1ccccc1-c1nc(SCC(=O)Nc2ccc(Br)c(Cl)c2)n[nH]1	-5	·	-3
COC(=O)c1ccc(Cl)c(NC(=O)CN(c2ccc(I)cc2)S(C)(=O)=O)c1	120*	·	22
COc1ccc(CN(C)C[C@@H]2OCCCC[C@@H](C)Oc3ccc(NC(=O)Nc4ccc(C(F)(F)F)cc4)cc3C(=O)N([C@H](C)CO)C[C@@H]2C)cc1	113*	21	-5

From PubChem
